Bioassay records: PubChem, National Center for Advancing Translational Sciences (NCATS)
Compounds with a hit are over-represented: about 18% of the library has one in this group of screens.
TGFb inhibitor: blocks TGF-b signaling. HepG2 CAGA-GFP TGF-b/SMAD3 reporter, GFP fluorescence, 18 h; TGF-beta stimulated, 500 pg/mL final. Potency, µM (titrated, usually from 46.1 µM), without a hit: at the highest dose activity, negative = inhibition, usual class: inhibitors. 410,000 compounds, 1.2% hits. AID 588855; note: potency is the fitted concentration of half-maximal effect; % is set by controls: 0 for no effect and ±100 for the full control effect; nearly all actives have a fitted effect of over 65% in size
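Inhibition was scored as loss of TGF-beta-induced (500 pg/mL final, 18 hours, 37 degrees C) GFP in HEPG2 cells carrying a CAGA-GFP reporter, in DMEM with 1% FBS. Well GFP was summed per cell; Activity was normalised to unstimulated and stimulated DMSO wells, then concentration-response fitting.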
TDP1 inh: inhibitors of human tyrosyl-DNA phosphodiesterase TDP1 | Q9NUW8 | recombinant TDP1, AlphaScreen DNA substrate cleavage | Potency, µM (titrated, usually from 130 µM), without a hit: top-dose activity change, negative = inhibition, most hits filed as inhibitors | 350,000 compounds, 0.28% hits | AID 485290; note: potency is the fitted concentration of half-maximal effect; % is set by controls: 0 for no effect and ±100 for the full control effect; nearly all actives have a fitted effect of over 40% in size
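AlphaScreen read-out: signal falls as enzyme removes the 3' tyrosine-FITC from a 5'-biotinylated DNA oligo (15 nM, 5 min, RT). Enzyme was E. coli-made recombinant Tdp1 at 1 nM, exposed to compound for 15 min beforehand; beads 10 ug/ml, 10 min.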
TDP1 cell noCPT: qHTS for Inhibitors of human tyrosyl-DNA phosphodiesterase 1 (TDP1): qHTS in cells in absence of CPT | 420,000 compounds, 15% hits | AID 686978, 2013 | Potency, µM (highest dose often 46.2 µM), for the others: top-dose activity change, negative = growth inhibition, actives largely listed as inhibitors | DT40 Tdp1-/- hTDP1 cells, no CPT, ATP luminescence, 48 h; note: potency is the fitted concentration of half-maximal effect; % is set by controls: 0 for no effect and ±100 for the full control effect; nearly all actives have a fitted effect of over 55% in size
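Growth of hTDP1-complemented DT40 Tdp1-knockout cells is measured by ATP luminescence after at least 48 hr compound exposure at 37 °C, with DMSO substituting for the 20 nM CPT used in the parallel screen.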
HepG2 tox: HepG2 cytotoxicity, counter-screen for TGF-b inhibitors; AID 588856; Potency, µM (titrated, usually from 46.1 µM), for inactives: top-dose activity change, negative = cytotoxicity, hits mostly cytotoxic; 410,000 compounds, 0.76% hits; HepG2 CAGA-GFP viability, ATP luminescence, 18 h; note: potency is the fitted concentration of half-maximal effect
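CellTiter-Glo luminescence gave cytotoxicity after 18 hours at 37 degrees C. The cells were HepG2 CAGA-GFP in 1% FBS DMEM, stimulated with 500 pg/mL TGF-beta after compound addition. %Activity was normalised to no-cell wells (complete cell-killing) and DMSO (no toxicity), and curves were fitted and classified.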
IL1B secr inh: inhibitors of inflammasome signaling (IL-1 beta secretion); THP-1 LPS/ATP IL-1B secretion, AlphaLISA, 16 h; hits give low values; activity change, % at 57.5 µM; 360,000 compounds, 4.7% hits; in the data active = activity change below about -50%; inconclusive = mostly about -30% to -49%; note: % is set by controls: 0 for no effect and ±100 for the full control effect
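Secreted IL-1B measured by AlphaLISA bead assay after 16 h compound exposure of THP-1 cells; compounds (final up to 57.5 uM) added 1 h before LPS (250 ng/mL) and ATP (1.25 mM) stimulation; lower signal means less secretion.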
TDP1 cell CPT: DT40-hTDP1 cell growth loss with CPT | chicken DT40 Tdp1-/-;hTDP1 cells + 20 nM CPT, ATP luminescence, 48 h | Potency, µM (titrated, usually from 46.2 µM), without a hit: at the top dose activity change, negative = growth inhibition, actives largely listed as inhibitors | 420,000 compounds, 12% hits; note: potency is the fitted concentration of half-maximal effect; % is set by controls: 0 for no effect and ±100 for the full control effect; nearly all actives have a fitted effect of over 55% in size
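Chicken DT40 Tdp1-/- cells complemented with human TDP1, 400 cells/well, exposed to compounds plus 20 nM camptothecin for at least 48 h at 37 C; viability read as ATP content by CellTiter-Glo luminescence.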
Active calls of the source: *; ? = inconclusive; · = no result given; [ ] = dose if it differs, or a comment. Unless noted, calls come from the whole dose curve; as a rule, active = well fitted curve in the direction sought with a large enough effect; inconclusive = small, poorly fitted or top-dose-only effect, or another doubt; inactive = no such curve, though single readings can be large; an effect the other way counts as inactive or inconclusive.

SMILES	TGFb inhibitor	TDP1 inh	TDP1 cell noCPT	HepG2 tox	IL1B secr inh	TDP1 cell CPT
O=C(CSc1nc(Nc2ccccc2)nc(N2CCOCC2)n1)Nc1ccc([N+](=O)[O-])cc1	16%	6%	15µM*	-21%	?	18µM*
CCCCCc1cc(=O)oc2c(C(CCN3CCN(c4ccccc4)CC3)c3ccc(N(C)C)cc3)c(OC)cc(OC)c12 (centres undefined)	-1%	9%	?	-1%	-16	21µM*
CNC(=O)C1CCN(S(=O)(=O)c2c(C)noc2/C=C/c2ccc(OC)cc2)CC1	-27%	·	-25%	-53%	-20	-7%
O=C(OCC1(COC(=O)c2cccnc2)CCCC(COC(=O)c2cccnc2)(COC(=O)c2cccnc2)C1O)c1cccnc1	·	·	12%	·	·	2%
COC(=O)[C@@]12C[C@@H](CC(=O)NCc3cccc(C(F)(F)F)c3)C(=O)N(Cc3ccccc3)C1=CCC(C)(C)C2	·	·	?	·	-78*	?
CCOC(=O)C1CCN(C(=O)CCCNC(=O)Cn2cnc3sc(C)c(C)c3c2=O)CC1	-26%	-14%	0%	-27%	-68*	4%
O=C(COC(=O)CCCN=C1NS(=O)(=O)c2ccccc21)NNC(=O)c1ccccc1	3%	·	-6%	10%	12	-1%
O=C(Nc1ccccc1)Nc1ccncc1	8%	6%	21µM*	1%	0	?
CCC(C(=O)NCc1cccnc1)n1nc(C)n2c(cc3occc32)c1=O (centres undefined)	0%	3%	18%	-6%	21	2%
NC(=O)COc1ccccc1C(=O)Nc1ccccc1	5%	·	2%	2%	·	2%
Cc1cc(N2CCN(C(=O)c3ccco3)CC2)c2ccccc2n1	3%	4%	-14%	-9%	-2	-15%
O=C(COC(=O)C1CC1)Nc1nc(-c2ccc(F)c(F)c2)cs1	?	-12%[0.505 µM]	10µM*	-26%	-29	21µM*
Cc1ccc(C(=O)Nc2ccccc2N2CCCCC2)cc1[N+](=O)[O-]	?	3%	16µM*	-40%	79	?
CCc1nc2ccccc2c(C(=O)OCC(=O)Nc2ccc(NC(C)=O)cc2)c1C	-1%	1%	21µM*	-2%	-8	13µM*
COc1cccc(N2CCN(C(=O)C(CCSC)NS(=O)(=O)c3ccc4c(c3)oc(=O)n4C)CC2)c1 (centres undefined)	-1%	6%	-18%	7%	·	-22%
Cc1nc2cnc(N3CCOCC3)nc2n(Cc2cccs2)c1=O	·	·	-12%	·	·	-12%
CCCOc1ccc(CNC(=O)c2ccc3c(c2)N(CC)CCS3)cc1	-21%	·	?	-18%	-22	-28%
COc1ccc(Cl)cc1S(=O)(=O)Nc1cccc(-c2ccc(N3CCOCC3)nn2)c1	-1%	4%	?	-3%	·	?
CN(C#N)c1nc(Cl)nc(Nc2cccc(Cl)c2)n1	-25%	8%	?	-14%	-91*	?
CCCCN(C)CCCNC(=O)c1cc(Nc2ccc(OC)c(OC)c2)nc2ccccc12	-18%	·	?	-52%	?	?
COc1ccc(NC(=O)c2noc3c2CCC3)cc1	2%	14µM*	?	-37%	-24	-11%
COc1cc(N2C(=O)C=CC2=O)ccc1N1C(=O)C=CC1=O	?	·	0.92µM*	-103%	-99*	0.73µM*
